The text below walks through data of PubChem BioAssay AID2315 (National Center for Advancing Translational Sciences (NCATS), 2010).

In all, about 290,000 compounds went through this assay and about 27,000 (9.3%) were called active. This is one part of a sample in which actives are shown more often than they occur. Unmarked numbers belong to inactive results. Rule as the data show it: active = inhibition mostly above about 28% (no sharp cut-off); inactive = mostly below about 43%.

The assay is described as follows: A qHTS for Small Molecule Inhibitors of Shiga Toxin. Also: 0% is about no effect. To be noted: Vero cells, Shiga toxin protein synthesis inhibition reporter; at 38.7 µM, active compounds read high.
Regarding `COc1ccc2c(C)cc3nnnn3c2c1`, the inhibition (usually the drop in the measured response relative to a control, in per cent) is -4.48%.
On to `CCOc1ccc(C(=O)Nc2nccs2)cc1[N+](=O)[O-]`, for which the inhibition is 69.4% (active).
`COc1cc(C(=O)NC(=S)NCc2ccco2)cc(OC)c1OC`: the inhibition is -9.57%.
As to `Cc1ccc(-c2csc(NC3OC(=O)c4ccccc43)n2)cc1` (stereo unspecified), the inhibition was 30% (active).
Turning to `CCN(CC)C(=O)CSc1nc2ccccc2o1`, the inhibition is 67.4% (active).
`Cc1ccc(NC(=O)c2sccc2C)cc1[N+](=O)[O-]`: the inhibition was 87.3% (active).
As for `COCCSc1nnc(NC(=O)CCS(=O)(=O)Cc2ccccc2)s1`, the inhibition is -28.2%.
In the case of `O=C(CNc1cccc(S(=O)(=O)N2CCCCC2)c1)Nc1ccccc1F`, the inhibition is -9.02%.
For `CCS(=O)(=O)C1=NSC2=NC(=O)/C(=C\c3cc(C)n(-c4cccc(OC)c4)c3C)C(=N)N21`, the inhibition was 21.9%.
As for `COc1ccc(C(=O)NC2CCN(C(=O)Nc3ccc(F)cc3)CC2)cc1`, the inhibition was -7.18%.
Then `O=C(NCCc1ccccc1)c1ccc(OCCOc2ccccc2)cc1`, with -1.89%; and `Cn1c2ccccc2c(=O)c2c(=O)n(Cc3ccco3)c(COc3ccccc3)nc21`, with 8.54%; and `COc1ccc(-c2noc(C(C)NS(=O)(=O)c3ccc(NC(C)=O)cc3)n2)cc1` (stereo unspecified), with -7.2%.
For `COc1cc(/C=N/NC(=O)c2ccoc2C)ccc1OCCN1CCCCC1`, the inhibition was 29.5%.
On to `Nc1[nH][nH]c(=O)c1N=Nc1ccc2c(c1)OCO2`, for which the inhibition was 74.5% (active).
With `Cc1ccc2c(c1)N(CC(=O)NCCCN1CCCCC1)C(=O)c1cccnc1O2` the figure was 2.73%; with `COc1ccc(CNC(=O)CN(c2ccc(OC)c(Cl)c2)S(=O)(=O)c2ccc(C)cc2)cc1`, 15.2%.
Then `CC(=O)c1cc(-c2ccccc2)n(CCC(=O)NC2CCCCCC2)c1C`, with 10.9%; and `COc1cc2c(cc1OC)C(/C=C/c1ccco1)=NCC2`, with -7.71%; and `CCOc1ccc(/C=N/Nc2nncc(-c3ccccc3)n2)cc1OC`, with 8.48%.
Turning to `Cc1ccc2nc(S(=O)(=O)O)[nH]c2c1`, the inhibition was -4.97%.
Then `CCc1nn(CCCC(=O)NCc2ccc(C)cc2)c(=O)c2cc3occc3n12`, with 18.7%; and `COc1ccc(CN2CN(C3CCCC3)CSC2=S)cc1`, with 17.5%; and `Cn1c(=O)n(C)c2cc(C(=O)Nc3ccc(Br)cc3)ccc21`, with -10.4%.
With `CCOc1ccc(C(=O)COC(=O)c2ccc(-n3cnnn3)cc2)cc1` the figure was -9.12%.
Then `O=C(NCCSc1ccccc1)c1ccco1`, with 80.2% (active); and `COc1ccc(N2CCN(C(=O)c3cccs3)CC2)cc1`, with 41.6%.
`O=C(CSCc1c(F)cccc1Cl)NCC1CCCO1` (stereo unspecified): the inhibition was -5.03%.
On to `COc1ccc2nc(Nc3nc(-c4cc5ccccc5oc4=O)cs3)sc2c1`, for which the inhibition was 61.7%.
With `CCOC(=O)C1(Cc2ccc(Cl)cc2)CCN(C(=O)C2=NNC(=O)CC2)CC1` the figure was -6.2%; with `COC(=O)c1ccc2ccccc2c1OC1OC(CO)C(O)C(O)C1NC(C)=O` (stereo unspecified), -11.3%; with `CCC(C)NC(=O)CSC1=Nc2ccccc2C2=NC(CCC(=O)NCc3ccco3)C(=O)N12` (stereo unspecified), -9.08%.
Then `COc1cccc(N(CC(=O)NCc2ccccc2)C(=O)CCC(=O)Nc2nccs2)c1`, with -2.69%.
Take `CC(=O)c1c(C)[nH]c(C(=O)OCC(=O)NCCC(C)C)c1C`: the inhibition was -4.2%.
In the case of `Cc1cccc(NC(=O)/C(=C\c2ccco2)NC(=O)c2ccccc2)c1`, the inhibition was -2.02%.
With `COc1ccc(C(=O)CC(=O)c2ccc(C)cc2)c(O)c1` the figure was 5.12%; with `COc1ccc(/C(N)=N/OC(=O)Oc2ccccc2)cc1`, -9.52%; with `CN1CCN(c2ccc([N+](=O)[O-])c(Sc3nc4ccccc4[nH]3)c2)CC1`, -2.62%.
With `COCc1c(C(=O)N/N=C\c2cccnc2)nnn1-c1nonc1N` the figure was -0.307%; with `O=C(CSc1nc2ccccc2o1)N1CCN(c2ccccc2)CC1`, -6.06%.
With `CCOc1ccc(NC(=O)Nc2cc(C)on2)cc1` the figure was 91.1% (active).
As to `O=C(CSc1n[nH]c(-c2cccnc2)n1)Nc1ccc(Cl)cc1`, the inhibition is -4.36%.
Then `COc1cccc(NC(=O)NCCN2CCCCC2)c1`, with 17.6%; and `COc1ccccc1/C=C/C(=O)NC(=S)N1CCOCC1`, with 106% (active).
Then `O=C(NCCCNC(=O)c1ccccc1Cl)c1cnccn1`, with -8.38%.
In the case of `COc1cc(Cl)ccc1OCc1cc(C(=O)N(C)CCc2c(C)n[nH]c2C)no1`, the inhibition was 18.3%.
Then `COc1ccccc1CNS(=O)(=O)CC12CCC(CC1=O)C2(C)C` (stereo unspecified), with -4.21%; and `COc1ccc(CCNC(=O)c2cnc(Cl)c(Cl)c2)cc1`, with -1.83%; and `CC1CCN(c2c(NCc3ccc(C(=O)NCc4ccccc4)cc3)c(=O)c2=O)CC1`, with -6.77%.
Turning to `CCCc1cc(-c2n[nH]c(=S)n2CC)c2ccccc2n1`, the inhibition was -6.2%.
Turning to `CCn1c(CNc2ccc(OC)cc2)nnc1SCC(=O)c1ccc(OC)cc1`, the inhibition was -15.6% (active).
As to `O=C(NCC1CCCO1)c1ccccc1-c1nc(-c2ccccc2Cl)no1` (stereo unspecified), the inhibition was 43.2% (active).
On to `COc1ccc(CNC(=O)CSc2n[nH]c(N)n2)cc1OC`, for which the inhibition was 0.155%.
As to `O=C(Nc1ccc2c(c1)CCC2)c1cccc(S(=O)(=O)Nc2ccccc2Cl)c1`, the inhibition was 8.91%.
With `C=C1CCN(C(CC(C)C)C(=O)N2CCOCC2)S(=O)(=O)c2ccccc21` (stereo unspecified) the figure was -4.26%.
As for `COc1ccc(NC(=O)CN2C(=O)CSC2=O)cc1`, the inhibition is -1.96%.
For the molecule `COc1ccc(NS(=O)(=O)c2cc(NC(=O)C3CCCCC3)ccc2N2CCOCC2)cc1`, the inhibition was -4.94%.
In the case of `COc1ccc(C)cc1NC(=O)CNCc1cccs1`, the inhibition was -6.47%.
Then `CC(O)C(NS(=O)(=O)c1ccc(Cl)cc1)C(=O)OCc1cc([N+](=O)[O-])cc2c1OCOC2` (stereo unspecified), with -12.1%; and `COc1ccc2[nH]c(C(=O)Nc3ccccc3Cl)cc2c1`, with 46.8% (active); and `CCC(=O)Nc1ccc(C(=O)Nc2cc(C)on2)cc1`, with 37.1%.
As to `Cc1cccc(C)c1NC(=O)CS(=O)CC(=O)N1CCN(c2ccccc2)CC1` (stereo unspecified), the inhibition is -9.06%.
With `COC(=O)CSc1nc(C2CC2)nc2ccccc12` the figure was -5.63%.
For `Cc1ccc(-c2nnc(CN3CCN(C)CC3)o2)cc1`, the inhibition is 21.4%.
On to `COC(=O)C1(C)NC(c2ccc(C)cc2)C2C(=O)N(c3ccc(F)cc3)C(=O)C21` (stereo unspecified), for which the inhibition was -13.6%.
Turning to `O=C(N/N=C\c1cccc(Br)c1)c1ccccc1-n1cccc1`, the inhibition was 14.5%.
On to `COc1ccc(C2=NN(C(C)=O)C(c3ccccc3)C2)cc1` (stereo unspecified), for which the inhibition was 26.2% (active).
With `COc1ccccc1NC(=O)C1CCN(C(=O)c2ccc(C(C)(C)C)cc2)CC1` the figure was 18.1%; with `C=CCSc1nnc(N2C(=O)C(O)=C(C(=O)c3ccco3)C2c2ccc(F)cc2)s1` (stereo unspecified), 19.6%.
With `O=C(Nc1cccnc1)c1cc([N+](=O)[O-])ccc1Cl` the figure was -2.48%.
Then `c1cnc(Nc2nc(-c3ccc4ccccc4c3)cs2)nc1`, with 154% (active); and `CC(CCc1ccccc1)NC(=O)c1cnc(Cl)c(Cl)c1` (stereo unspecified), with 3.47%.
In the case of `Cc1ccc2cc(CCNC(=O)c3c(-c4ccccc4Cl)noc3C)c(=O)[nH]c2c1`, the inhibition was -3.3%.
Take `Cc1occc1C(=O)Nc1nnc(-c2ccncc2)s1`: the inhibition is 28.4%.
With `O=C(CCl)Nc1ccc(Sc2ccc(NC(=O)CCl)cc2)cc1` the figure was 16%; with `Cc1ccc(C(=O)NCC(=O)OCC(=O)NC2CCCCCCC2)cc1`, -5.5%.
`CC(C)CC(CC(C)C)=NNC(=O)c1ccc(CSc2nncn2C)cc1`: the inhibition is 16%.
With `O=C(Nc1ccccc1)c1ccc2c(c1)OCO2` the figure was 58.7% (active).
As for `COc1ccc(-c2noc(CN(C)S(=O)(=O)c3ccc(C)cc3)n2)cc1`, the inhibition was -3.7%.
With `CCn1c(Cc2ccc(OC)cc2)nnc1SCC(=O)Nc1ccc(N2CCOCC2)cc1`, the inhibition is 1.72%.
As to `CN(C)c1ccc(/C=C2\NC(=S)N(Cc3ccccc3)C2=O)cc1`, the inhibition is 3.47%.
On to `O=C(Nc1cccc2cccnc12)c1cccc(Cl)c1`, for which the inhibition was 87.7% (active).
For the molecule `CN1C2C=C(N(C(=O)c3ccc(Cl)cc3)c3ccccc3)CC1CC2` (stereo unspecified), the inhibition was -14.6%.
For the molecule `Cn1nccc1NS(=O)(=O)c1ccc(F)cc1`, the inhibition is 160% (active).
With `COc1ccccc1CNC(=O)c1ccc(N(C)S(=O)(=O)c2ccc(C)cc2)cc1` the figure was 4.41%.
With `CCOC(=O)c1cnc2ccc(F)cc2c1Nc1ccc2c(c1)OCCO2`, the inhibition is 35% (active).
Then `COc1ccc(C(=O)NCc2nnc(SCC(=O)NC3=NCCS3)n2C)cc1`, with -9.89%; and `CC1CCN(C2=NC(=O)/C(=C/c3cn[nH]c3-c3ccccc3)S2)CC1`, with -0.314%; and `Cn1nccc1C(=O)NC1CCCc2c1cnn2-c1ccccc1F` (stereo unspecified), with -4.18%.
Regarding `Cc1cc(/C=C2\SC(=O)N(C)C2=O)c(C)n1-c1cccc(C(=O)O)c1`, the inhibition is 3.52%.
In the case of `O=S(=O)(NC1CC1)c1ccc(F)c(F)c1`, the inhibition was 20.3%.
Then `Clc1ncn(CCOc2ccccc2)c1Cl`, with -16.2%.
Then `Cc1ccc(CNS(=O)(=O)c2ccc3c(c2)N(C)CCO3)cc1`, with -2.13%; and `CC(c1ccco1)N(C(=O)Nc1ccccc1)C1CCCCC1` (stereo unspecified), with 71.5%; and `COc1ccc(C(=O)Nc2ccnn2C2CCN(Cc3ccncc3)CC2)cc1`, with -4.63%.
As to `CCc1ccc(C(=O)COC(=O)c2ccco2)cc1`, the inhibition is 56.1% (active).
With `Cc1ccccc1CCNC(=O)C1CCC(=O)N(Cc2ccc(Cl)cc2)C1` (stereo unspecified) the figure was 13.3%; with `Cc1ccc(CSc2nc(-c3ccccc3)c(C#N)c(=O)[nH]2)cc1`, 22.6%; with `O=C(N/N=C/c1c[nH]c2ccccc12)c1ccccc1O`, 46.2% (active).
As to `O=S(=O)(c1ccc2c(c1)OCCCO2)N1CCN(S(=O)(=O)c2c(F)cccc2F)CC1`, the inhibition is -5.98%.
As for `O=C(Nc1ccc(-c2cscn2)cc1)C1CCCN(Cc2ccc(CO)o2)C1` (stereo unspecified), the inhibition is 7.25%.
